# Experimental data taken from PubChem BioAssay AID1347076 (National Center for Advancing Translational Sciences (NCATS), 2019).
# The campaign covered roughly 400,000 compounds. About 13,000 (3.2%) were called active. Inconclusive results (about 18%) are left out. The sample as a whole holds a higher share of actives than the screen did. A number with no mark means an inactive call. Calls come from the whole dose curve; as a rule, active = well fitted cell-killing curve with a large enough effect; inconclusive = small, poorly fitted or top-dose-only effect, or effect the other way; inactive = flat fitted curve, though single readings scatter.
# Assay: qHTS assay for MDR1-selective chemotherapeutics: Primary screen using the drug-selected MDR subline cells KB-V1; note: nearly all actives have a fitted effect of over 60% in size
# Conditions: KB-V1 MDR cells viability, CellTiter-Glo, 72 h; series mostly up to 46.1 µM; activity change, negative = cytotoxicity: at the top concentration
# Summary of the method: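 Luminescent ATP read-out (CellTiter-Glo, 10 min) measures survival of drug-selected KB-V1 MDR cells after 72 h, 37 degrees C compound exposure. Medium: phenol-red-free DMEM, 10% FBS. Values from fitted concentration-response curves.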
# % is set by controls: 0 for no effect and ±100 for the full control effect; potency is the fitted concentration of half-maximal effect.
Structure (SMILES),Potency,"activity change, negative = cytotoxicity [%]"
COc1ccc(S(=O)(=O)N[C@@H]2C=C[C@@H](CC(=O)N3CCc4ccccc4C3)O[C@@H]2CO)cc1,–,-1.54
COc1ccc(C)c(Cn2c(-c3nonc3N)nc3ccccc32)c1,2.31 µM (active),–
CC(=O)NCCC(=O)Nc1cc(S(=O)(=O)N2CCOCC2)ccc1N1CCOCC1,–,3.79
COc1ccc(CNC(=O)C2CCN(C(=O)c3ccccc3)CC2)cc1,–,19
COc1cc2c(cc1OC)C(Cc1cc(OC)c(OC)cc1[N+](=O)[O-])=NCC2,9.2 µM (active),–
O=C(NC1CCCCC1)C(c1cc2ccccc2o1)n1c(=O)c(-c2ccco2)nc2ccccc21 (stereo not drawn),–,0.699
CNC(=O)NC(=O)C(OC(=O)c1cccc(S(=O)(=O)N2CCCCC2)c1)c1ccccc1 (stereo not drawn),23.1 µM (active),–
Cc1ccc(OCc2cc(C(=O)N(C)CCc3ccccc3)no2)cc1C,–,-18.2
COc1ccc(N2C(=O)CSC23C(=O)N(Cc2cccc(F)c2)c2ccccc23)cc1Cl (stereo not drawn),16.4 µM (active),–
O=C(CCn1ccc2cc(S(=O)(=O)N3CCCC3)ccc21)NCc1cccc(Cl)c1,–,0.918
Nc1cc(C(F)(F)F)ccc1N1CCOCC1,20.6 µM (active),–
COc1ccc(C(=O)NNC(=S)NC(=O)c2ccccc2)cc1,–,-22.6
Cc1ccc(NC(=O)C2CCCN2C(=O)OCc2ccccc2)cc1C (stereo not drawn),–,-4.42
CCCc1nc2c3ccccc3ccn2c1Cc1ccccc1C(F)(F)F,–,20.4
COc1ccc(NC(=O)CNC(=O)Cc2ccccc2)cc1OC,–,0
N#CCc1c[nH]c2ccc([N+](=O)[O-])cc12,–,16.4
O=C1c2ccccc2C(=O)N1CCC#Cc1ccc2cc(C3(O)CCCCC3)oc(=O)c2c1,–,4.63
CCCCCc1c(-c2cccc(Br)c2)ncn1CCc1ccccc1OC,11.6 µM (active),–
COc1ccccc1N(CC(=O)Nc1ccccc1C(=O)N1CCCC1)S(C)(=O)=O,–,-2.86
COc1cccc(NC(=O)N(C)C[C@@H]2Oc3ncc(Br)cc3C(=O)N([C@@H](C)CO)C[C@H]2C)c1,–,-16.2
O=C(NCc1ccco1)c1cccc(-c2ccc3nncn3c2)c1,–,-11.8
CS(=O)(=O)c1cccc(-c2ccc3nncn3c2)c1,–,-2.98
COCc1ccc(C(=O)N2CCc3c([nH]c4ccccc34)C2c2ccccn2)s1 (stereo not drawn),18.4 µM (active),–
Cc1ccc(NC(=O)c2cc3cc(C)ccc3n2C)cc1,–,0
Cn1c(=O)c2c(SCC(=O)NCC3CCCO3)nc(-c3ccccc3F)nc2n(C)c1=O (stereo not drawn),–,28.3

Structure (SMILES),Potency,"activity change, negative = cytotoxicity [%]"
COc1cc(CN2CCCN(C)CC2)c([N+](=O)[O-])cc1OC,–,0
Cc1cccc(NC(=O)CSc2nc3c(oc4ccccc43)c(=O)n2-c2ccc(F)cc2)c1,–,2.03
Oc1c(Cl)cc(Cl)c(Cl)c1Cc1c(O)c(Cl)cc(Cl)c1Cl,5.17 µM (active),–
CC(C)N(C(=O)CN1CCN(S(=O)(=O)c2ccc(Br)s2)CC1)C(C)C,23.1 µM (active),–
Cc1nccn1-c1ccc(NC(=O)[C@H]2O[C@@H](n3ccc(=O)[nH]c3=O)[C@H](O)[C@@H]2O)cc1,–,24.1
COc1ccc(C(=O)COC(=O)c2c(C)noc2C)cc1Cl,–,3.29
Cc1ccc(C(O)P(=O)(OC(C)C)c2ccc(N(C)C)cc2)cc1 (stereo not drawn),–,-1.44
COc1ccc(OC)c(C(O)c2ncc(-c3cccc(C(F)(F)F)c3)[nH]2)c1 (stereo not drawn),–,-21.4
COc1cccc(CNC(=O)CN2C(=O)CCc3cc(S(=O)(=O)N4CCOCC4)ccc32)c1,–,-9.66
O=C(COc1ccc2c(C(F)(F)F)cc(=O)oc2c1)Nc1ccc2c(c1)OCCO2,–,0
C[C@H]1Cn2cnc(C(=O)N[C@@H](Cc3c[nH]c4ccccc34)C(=O)OC(C)(C)C)c2C(=O)N1,–,-0.784
COc1ccc(C2=NN(C(=O)CSc3nnnn3C)C(c3ccco3)C2)cc1 (stereo not drawn),–,56
C[C@H](CO)N1C[C@H](C)[C@@H](CN(C)S(=O)(=O)c2ccc(Oc3ccccc3)cc2)OCc2cn(nn2)CCCC1=O,–,9.08
CC(C)CCNC(=O)CSc1nc2ccccc2nc1Cc1ccc(Cl)cc1,–,10.5
CCOC(=O)c1ccc(NC(=O)c2csc3c2CCCCC3)cc1,–,16.5
Cc1c(CN2CCC(C)CC2)c(=O)n(-c2ccccc2)n1C,–,-7.43
CCn1nc(C)c(/C=N/NC(=O)Cc2ccc(Cl)cc2)c1C,–,14.2
Cc1ccc(OCCOc2cccc(/C=N/NC(N)=O)c2)cc1,–,1.37
Cc1c(NS(=O)(=O)c2ccc(Cl)cc2)c(=O)n(-c2ccccc2)n1C,–,21.8
Cn1c(CCN2CCN(c3ccccn3)CC2)nc2cc(NS(=O)(=O)c3ccc(F)cc3)ccc21,–,-19.1
Cn1c(Nc2ccc(F)cc2)nc2cc(-c3ccsc3)sc2c1=O,–,3.2
CCc1nc2onc(C)c2c(=O)n1CC(=O)O,–,20.4
CCCc1nc2ccccc2c(=O)n1NC(=O)c1c(O)c2ccccc2[nH]c1=O,7.31 µM (active),–
CN(C)CCCN(C(=O)c1ccc(S(=O)(=O)N2CCCCCC2)cc1)c1nc2cc3c(cc2s1)OCCO3,–,-18.9
O=C(OCC(=O)N1CCCCCC1)c1ccc(Br)c(S(=O)(=O)N2CCOCC2)c1,–,-25

Structure (SMILES),Potency,"activity change, negative = cytotoxicity [%]"
CC(=O)Nc1ccc(NC(=O)c2cc3sccc3n2Cc2ccc(F)cc2)cc1,–,0
COc1ccc(-n2c(SCC(N)=O)nc3c(oc4ccccc43)c2=O)cc1,–,0
CN(c1ccccc1)S(=O)(=O)c1cc(C(=O)N2CCN(c3ncccn3)CC2)ccc1Cl,2.91 µM (active),–
Cc1c(NS(=O)(=O)c2cccc(C(=O)Nc3ccc(SC(F)F)cc3)c2)c(=O)n(-c2ccccc2)n1C,5.17 µM (active),–
Cc1cccc(N2CCN(S(=O)(=O)c3ccc4[nH]c5c(c4c3)CCCCC5)CC2)c1C,–,-22.5
COC(=O)c1c(C)oc2ccc(N(C(=O)Oc3ccccc3)S(=O)(=O)c3ccccc3)cc12,2.91 µM (active),–
COc1cc(OC)cc(C(=O)N[C@H](C(=O)Nc2nc3ccccc3[nH]2)C(C)C)c1,14.6 µM (active),–
CNC(=O)C[C@H]1C(=O)N(Cc2ccccc2)C[C@@H]1CSC,–,1.19
CCn1cc(C(=O)N(C)Cc2ccccc2)c(=O)c2cc(S(=O)(=O)N3CCCCCC3)ccc21,–,0
CC(C)c1ccc(CC(=O)N2CCC2(C)C(=O)NS(=O)(=O)c2ccc(C(C)(C)C)cc2)cc1 (stereo not drawn),–,5.43
O=C(NN1C(=O)C2C(C1=O)C1C=CC2C12CC2)c1ccccc1Cl (stereo not drawn),–,13.1
CC1Cc2ccccc2N1C(=O)CSc1nnc(-c2ccc(S(=O)(=O)N3CCCC3)cc2)n1C (stereo not drawn),16.4 µM (active),–
Cc1cccc(N(CC(O)CN(C)C)S(=O)(=O)c2ccccc2)c1 (stereo not drawn),–,-14.7
COc1ccc(C)cc1S(=O)(=O)N1CCN(S(=O)(=O)c2cc(C(=O)O)ccc2C)CC1,–,-2.45
COC(=O)Nc1nc2ccc(Sc3ccccc3)cc2[nH]1,1.16 µM (active),–
O=C(NC1CC1)c1cccc(Br)c1,–,7.99
Cc1ccc2nc(CNC(=O)c3ccccc3)[nH]c2c1,–,9.02
CNS(=O)(=O)c1ccc2c(c1)[nH]c(=S)n2C,–,8.16
C=CCOc1cccc(C2NC(=O)c3ccccc3O2)c1 (stereo not drawn),–,-7.2
COc1cccc(C(NC(C)=O)c2nc(-c3cnc4ccccc4c3)cs2)c1 (stereo not drawn),–,-6.5
C=CCOc1ccccc1/C=N/NC(=O)Cc1ccccc1,–,-7.11
CC(C)(C)C1CCC(=O)N2CCC[C@]2(c2ccccc2)C1 (stereo partly drawn),–,46.7
COC(=O)Cc1[nH]n(-c2nc3ccccc3s2)c(=O)c1C(C)=Nc1ccc(OC)cc1,9.2 µM (active),–
CCOC(=O)N1CCN(C(c2ccnc3ccccc23)c2nnnn2-c2c(C)cccc2C)CC1 (stereo not drawn),–,-13.6
CCc1nc2ccc(C(=O)N3CCN(S(=O)(=O)CC)CC3)cn2c1N(C=O)CCC(C)C,–,-1.32

Structure (SMILES),Potency,"activity change, negative = cytotoxicity [%]"
Cc1noc(C)c1C(=O)N1CCC1(C)C(=O)NS(=O)(=O)c1ccc(C#N)cc1 (stereo not drawn),–,-16.6
CC(C)Nc1ncnc2c1nnn2Cc1ccccc1,–,-10.4
Cn1cccc1/C=N/NC(=O)CNc1cccc2ccccc12,–,-5.81
c1ccc2c(CSCc3nc4ccccc4[nH]3)cccc2c1,20.6 µM (active),–
O=C(NCc1ccco1)c1ccc(Cn2c(=O)c3sccc3n(Cc3ccc(F)cc3)c2=O)cc1,–,-10.9
Cc1ccc(/C=N/NC(=O)COc2ccccc2-c2ccccc2)cc1,1.03 µM (active),–
C[C@H](CO)N1C[C@H](C)[C@@H](CN(C)S(=O)(=O)c2ccc(F)cc2)OCc2cnnn2CCCC1=O,–,11.7
COc1cc(Br)cc2cc(S(=O)(=O)c3ccccc3)c(=O)oc12,–,20.1
CCCCC(=O)OC1=CN(Cc2ccccc2)S(=O)(=O)c2ccccc21,–,-1.9
CCOC(=O)CSc1nnc(CNc2ccc(F)cc2)o1,–,8.46
O=C(Cn1nc(C(F)(F)F)c2c1CCC2)NCc1ccc(F)cc1,11.6 µM (active),–
CCCCC(=O)N(C)c1c(CC)nc2c(OCc3ccc(S(C)(=O)=O)cc3)cccn12,–,-12.7
O=C(CCC1CCCN(C(=O)Cc2ccc(F)cc2)C1)N1CCN(c2ccccn2)CC1 (stereo not drawn),16.4 µM (active),–
COC(=O)C[C@@H]1C=C[C@@H](NS(=O)(=O)c2cccc(OC)c2)[C@@H](CO)O1,–,-3.47
Cc1cc(OCCCC(=O)Nc2cc(S(=O)(=O)N3CCOCC3)ccc2N2CCOCC2)ccc1Cl,13 µM (active),–
COc1cccc(NC(=O)CN(C)C(=O)/C=C/c2cn(-c3ccccc3)nc2-c2cccs2)c1,–,-25.7
Cc1csc(NCC(=O)c2c[nH]c3ccccc23)n1,–,-17.4
Cc1cc2c(cc1C)NC(c1ccccn1)C1=C(CC(C)(C)CC1=O)N2 (stereo not drawn),–,-1.56
N=c1c2c3c(sc2nc2n1CCCCC2)CCCC3,–,-2.3
CC1(C2CC2)NC(=O)N(CC(=O)N2CCN(c3ccccc3F)CC2)C1=O (stereo not drawn),–,-20.2
Cc1ccc(S(=O)(=O)NC2CCCCCC2)cc1,20.6 µM (active),–
CN(C)C(=O)c1cccc(-c2cnc3sc(NCc4ccc5c(c4)OCO5)nn23)c1,–,-22.9
COc1cc(OC)cc(C2=Cc3ccccc3C(CC(=O)c3ccco3)N2c2ccc(-c3cnc(OC)nc3)cc2)c1 (stereo not drawn),–,0
